# Measured values as given in article PMC7862700, “An all-to-all approach to the identification of sequence-specific readers for epigenetic DNA modifications on cytosine”.
# How the values were obtained:
# Experiment in all cases: DAPPL (digital affinity profiling via proximity ligation, sequencing); 10 mM Tris-HCl pH 7.5, 50 mM NaCl, 1 mM DTT, 4% glycerol, room temperature, 30 min; GST-TFs on glutathione beads, 16-mer random dsDNA library, 0.1% formaldehyde crosslink after washing; high values mean tight binding
# Settings in all cases: protein: recombinant; tags: N-terminal GST; dsDNA, one strand shown
# [1] = molecular target: T1, FLI1 (Homo sapiens, UniProt Q01543 1-452)
# T1 sequence: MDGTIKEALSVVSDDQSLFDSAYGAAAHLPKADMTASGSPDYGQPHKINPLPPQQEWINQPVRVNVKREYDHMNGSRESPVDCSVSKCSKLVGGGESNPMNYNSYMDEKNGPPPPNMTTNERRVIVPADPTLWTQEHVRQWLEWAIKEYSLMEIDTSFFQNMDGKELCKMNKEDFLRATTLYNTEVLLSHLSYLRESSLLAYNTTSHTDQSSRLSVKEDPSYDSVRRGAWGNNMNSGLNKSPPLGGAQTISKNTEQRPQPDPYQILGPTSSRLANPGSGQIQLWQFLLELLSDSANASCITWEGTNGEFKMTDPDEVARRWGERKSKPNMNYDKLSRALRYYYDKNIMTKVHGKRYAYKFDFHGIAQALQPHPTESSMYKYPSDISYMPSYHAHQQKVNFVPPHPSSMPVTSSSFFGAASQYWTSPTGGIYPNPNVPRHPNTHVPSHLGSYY
# How it was run: (§1)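 Sequencing on an Illumina NextSeq500 followed washing, crosslinking with 0.1% formaldehyde, proximity ligation (BsaI/T4 ligase, 1 h, 37 °C) and PCR amplification of pools that had been incubated for 30 min at room temperature with 200 nmole of a random double-stranded 16-mer DNA library in Tris/NaCl/DTT/glycerol buffer. Each pool held DNA-barcoded human transcription factors, expressed in yeast as GST fusions and captured on glutathione beads, plus a tag-only sample. Binding signal is a hexamer's read frequency for a factor divided by its frequency in the tag-only sample.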
# [2] = molecular target: T2, ELK1 (Homo sapiens, UniProt P19419 1-428)
# T2 sequence: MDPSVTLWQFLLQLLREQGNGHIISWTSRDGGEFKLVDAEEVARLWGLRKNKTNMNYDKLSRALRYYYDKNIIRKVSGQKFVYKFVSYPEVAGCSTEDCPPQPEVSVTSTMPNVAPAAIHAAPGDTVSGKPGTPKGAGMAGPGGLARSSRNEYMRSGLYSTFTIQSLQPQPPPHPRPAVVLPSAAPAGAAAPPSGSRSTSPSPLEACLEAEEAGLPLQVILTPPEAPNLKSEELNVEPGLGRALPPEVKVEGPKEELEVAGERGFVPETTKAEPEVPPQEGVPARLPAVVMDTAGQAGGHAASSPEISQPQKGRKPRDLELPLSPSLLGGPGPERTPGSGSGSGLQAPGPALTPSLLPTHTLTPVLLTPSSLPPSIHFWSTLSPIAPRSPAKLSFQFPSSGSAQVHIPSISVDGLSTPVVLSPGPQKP
# How it was run: as §1
# [3] = molecular target: T3, GABPA (Homo sapiens, UniProt Q06546 1-454)
# T3 sequence: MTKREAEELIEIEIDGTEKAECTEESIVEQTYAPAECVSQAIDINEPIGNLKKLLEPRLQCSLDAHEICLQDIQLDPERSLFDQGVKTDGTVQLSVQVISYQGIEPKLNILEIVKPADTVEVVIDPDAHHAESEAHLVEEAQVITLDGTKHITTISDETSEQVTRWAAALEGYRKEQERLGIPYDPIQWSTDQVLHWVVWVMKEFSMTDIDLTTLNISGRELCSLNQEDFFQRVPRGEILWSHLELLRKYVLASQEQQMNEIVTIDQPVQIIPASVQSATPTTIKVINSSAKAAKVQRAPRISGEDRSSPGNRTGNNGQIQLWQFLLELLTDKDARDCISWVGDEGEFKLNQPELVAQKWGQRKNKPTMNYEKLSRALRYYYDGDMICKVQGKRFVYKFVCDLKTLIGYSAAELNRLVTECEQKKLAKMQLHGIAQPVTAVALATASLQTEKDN
# How it was run: as §1
# [4] = molecular target: ELF1 (Homo sapiens, UniProt P32519 1-619)
# Sequence of ELF1 (P32519 whole entry): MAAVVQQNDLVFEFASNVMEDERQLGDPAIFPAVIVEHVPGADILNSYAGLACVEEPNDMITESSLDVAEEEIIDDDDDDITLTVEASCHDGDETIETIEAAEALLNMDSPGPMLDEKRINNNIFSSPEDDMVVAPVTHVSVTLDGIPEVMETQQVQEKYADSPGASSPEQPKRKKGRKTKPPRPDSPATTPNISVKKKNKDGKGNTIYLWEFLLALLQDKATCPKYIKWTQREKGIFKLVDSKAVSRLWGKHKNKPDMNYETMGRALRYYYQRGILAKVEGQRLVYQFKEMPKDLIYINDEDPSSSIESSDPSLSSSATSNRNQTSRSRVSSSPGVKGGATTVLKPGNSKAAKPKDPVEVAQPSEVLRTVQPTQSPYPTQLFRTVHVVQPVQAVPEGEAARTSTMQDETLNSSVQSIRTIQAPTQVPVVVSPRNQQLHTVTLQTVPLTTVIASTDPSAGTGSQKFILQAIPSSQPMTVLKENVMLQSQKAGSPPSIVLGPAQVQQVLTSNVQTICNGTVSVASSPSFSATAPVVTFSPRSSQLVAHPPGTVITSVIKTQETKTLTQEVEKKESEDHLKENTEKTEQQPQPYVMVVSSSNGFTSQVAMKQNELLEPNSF
# How it was run: as §1
# [5] = molecular target: T4, SPIC (Homo sapiens, UniProt Q8N5J4 1-248)
# T4 sequence: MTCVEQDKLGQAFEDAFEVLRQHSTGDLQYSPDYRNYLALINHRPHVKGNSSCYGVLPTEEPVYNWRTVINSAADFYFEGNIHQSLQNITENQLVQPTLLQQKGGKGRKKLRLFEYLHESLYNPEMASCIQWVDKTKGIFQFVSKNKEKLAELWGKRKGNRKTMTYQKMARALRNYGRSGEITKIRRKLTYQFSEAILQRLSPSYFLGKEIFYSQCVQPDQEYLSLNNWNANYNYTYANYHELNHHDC
# How it was run: as §1
# [6] = molecular target: ELF4 (Homo sapiens, UniProt Q99607 1-663)
# Sequence of ELF4 (Q99607 whole entry): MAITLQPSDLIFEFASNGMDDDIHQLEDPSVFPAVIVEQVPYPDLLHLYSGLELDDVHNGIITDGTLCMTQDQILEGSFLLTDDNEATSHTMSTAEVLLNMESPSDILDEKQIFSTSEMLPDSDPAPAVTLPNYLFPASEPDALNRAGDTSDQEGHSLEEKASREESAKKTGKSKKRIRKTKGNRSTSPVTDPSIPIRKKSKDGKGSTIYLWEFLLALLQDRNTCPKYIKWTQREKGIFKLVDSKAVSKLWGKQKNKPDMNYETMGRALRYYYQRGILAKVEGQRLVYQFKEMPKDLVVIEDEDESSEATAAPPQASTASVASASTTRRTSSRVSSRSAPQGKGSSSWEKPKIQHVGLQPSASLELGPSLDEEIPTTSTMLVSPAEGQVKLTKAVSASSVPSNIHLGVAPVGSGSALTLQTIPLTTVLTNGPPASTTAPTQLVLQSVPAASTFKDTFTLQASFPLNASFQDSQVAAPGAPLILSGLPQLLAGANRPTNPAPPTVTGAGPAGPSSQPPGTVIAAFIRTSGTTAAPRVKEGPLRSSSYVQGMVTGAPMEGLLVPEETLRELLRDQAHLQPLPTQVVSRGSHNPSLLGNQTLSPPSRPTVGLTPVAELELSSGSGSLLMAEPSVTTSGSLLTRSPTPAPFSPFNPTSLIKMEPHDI
# How it was run: as §1
# [7] = molecular target: T5, ELK4 (Homo sapiens, UniProt P28324-2 1-405)
# T5 sequence: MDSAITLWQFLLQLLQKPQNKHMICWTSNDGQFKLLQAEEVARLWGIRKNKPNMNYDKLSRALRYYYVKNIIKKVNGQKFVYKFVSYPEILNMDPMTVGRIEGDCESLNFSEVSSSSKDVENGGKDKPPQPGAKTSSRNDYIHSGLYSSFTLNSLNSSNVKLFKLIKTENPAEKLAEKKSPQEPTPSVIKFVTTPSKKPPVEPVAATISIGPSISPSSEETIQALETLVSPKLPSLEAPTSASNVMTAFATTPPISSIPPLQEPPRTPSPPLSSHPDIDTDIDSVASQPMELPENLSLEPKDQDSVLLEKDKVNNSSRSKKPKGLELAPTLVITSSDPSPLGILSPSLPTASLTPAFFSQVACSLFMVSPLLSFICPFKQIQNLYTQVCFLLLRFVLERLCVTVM
# How it was run: as §1
# [8] = molecular target: T6, ETV2 (Homo sapiens, UniProt O00321 1-342)
# T6 sequence: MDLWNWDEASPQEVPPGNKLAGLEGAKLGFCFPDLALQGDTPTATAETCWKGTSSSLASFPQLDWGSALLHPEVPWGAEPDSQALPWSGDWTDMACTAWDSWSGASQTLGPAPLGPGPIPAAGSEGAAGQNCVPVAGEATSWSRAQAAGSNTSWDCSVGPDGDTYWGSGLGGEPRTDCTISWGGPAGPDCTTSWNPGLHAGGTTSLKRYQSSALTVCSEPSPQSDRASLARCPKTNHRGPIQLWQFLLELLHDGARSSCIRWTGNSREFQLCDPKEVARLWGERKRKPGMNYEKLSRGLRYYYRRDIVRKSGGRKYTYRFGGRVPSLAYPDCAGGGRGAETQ
# How it was run: as §1
# [9] = molecular target: T7, ELF3 (Homo sapiens, UniProt P78545 1-371)
# T7 sequence: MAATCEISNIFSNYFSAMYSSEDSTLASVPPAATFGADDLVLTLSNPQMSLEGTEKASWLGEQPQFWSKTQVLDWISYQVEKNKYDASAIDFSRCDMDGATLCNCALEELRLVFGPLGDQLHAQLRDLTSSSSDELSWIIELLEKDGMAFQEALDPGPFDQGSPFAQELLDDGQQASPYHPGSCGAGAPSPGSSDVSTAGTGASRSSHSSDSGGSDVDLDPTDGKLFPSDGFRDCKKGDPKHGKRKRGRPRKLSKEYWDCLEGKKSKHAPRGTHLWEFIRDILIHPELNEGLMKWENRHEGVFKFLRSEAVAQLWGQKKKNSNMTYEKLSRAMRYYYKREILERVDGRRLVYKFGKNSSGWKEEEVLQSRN
# How it was run: as §1
# [10] = molecular target: ETV1 (Homo sapiens, UniProt P50549 1-477)
# Sequence of ETV1 (P50549 whole entry): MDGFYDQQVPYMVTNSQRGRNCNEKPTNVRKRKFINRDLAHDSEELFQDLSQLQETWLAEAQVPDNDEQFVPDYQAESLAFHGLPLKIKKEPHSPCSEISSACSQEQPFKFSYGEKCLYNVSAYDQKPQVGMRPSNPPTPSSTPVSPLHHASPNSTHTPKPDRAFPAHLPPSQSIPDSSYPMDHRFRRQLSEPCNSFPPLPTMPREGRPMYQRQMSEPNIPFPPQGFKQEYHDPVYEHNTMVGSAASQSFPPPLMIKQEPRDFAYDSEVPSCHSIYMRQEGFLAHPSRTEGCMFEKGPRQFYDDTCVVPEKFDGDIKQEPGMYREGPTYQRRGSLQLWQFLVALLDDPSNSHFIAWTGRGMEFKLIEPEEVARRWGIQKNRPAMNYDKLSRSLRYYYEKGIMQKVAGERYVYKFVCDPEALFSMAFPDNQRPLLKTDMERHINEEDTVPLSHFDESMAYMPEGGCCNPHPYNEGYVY
# How it was run: as §1
# [11] = molecular target: T8, ERF (Homo sapiens, UniProt P50548 1-548)
# T8 sequence: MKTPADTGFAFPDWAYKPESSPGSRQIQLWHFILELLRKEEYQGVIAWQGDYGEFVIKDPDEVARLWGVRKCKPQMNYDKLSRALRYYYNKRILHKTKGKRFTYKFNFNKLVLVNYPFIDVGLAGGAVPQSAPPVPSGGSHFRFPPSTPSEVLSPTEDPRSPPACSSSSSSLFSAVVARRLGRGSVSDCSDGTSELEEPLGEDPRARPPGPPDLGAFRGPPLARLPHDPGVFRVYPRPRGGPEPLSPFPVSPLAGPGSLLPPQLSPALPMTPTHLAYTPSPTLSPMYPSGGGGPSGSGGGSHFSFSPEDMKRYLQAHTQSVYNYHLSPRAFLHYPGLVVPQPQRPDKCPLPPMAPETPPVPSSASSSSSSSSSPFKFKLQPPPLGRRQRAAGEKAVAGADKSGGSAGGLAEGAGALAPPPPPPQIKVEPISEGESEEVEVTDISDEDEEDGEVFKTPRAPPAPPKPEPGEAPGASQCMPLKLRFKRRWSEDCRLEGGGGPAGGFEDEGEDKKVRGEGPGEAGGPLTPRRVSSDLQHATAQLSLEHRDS
# How it was run: as §1
# [12] = molecular target: T9, ETV7 (Homo sapiens, UniProt Q9Y603 1-341)
# T9 sequence: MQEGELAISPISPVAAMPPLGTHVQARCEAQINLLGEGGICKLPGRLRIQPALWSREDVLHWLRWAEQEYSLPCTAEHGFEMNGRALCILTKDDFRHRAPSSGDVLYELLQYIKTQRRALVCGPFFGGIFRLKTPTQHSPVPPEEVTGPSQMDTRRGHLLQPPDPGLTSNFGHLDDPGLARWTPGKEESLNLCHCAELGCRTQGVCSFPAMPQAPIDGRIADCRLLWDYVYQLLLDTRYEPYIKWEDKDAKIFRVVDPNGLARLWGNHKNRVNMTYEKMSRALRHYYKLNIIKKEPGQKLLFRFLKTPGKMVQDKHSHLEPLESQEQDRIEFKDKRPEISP
# How it was run: as §1
# [13] = molecular target: T10, ETV3 (Homo sapiens, UniProt P41162-2 1-143)
# T10 sequence: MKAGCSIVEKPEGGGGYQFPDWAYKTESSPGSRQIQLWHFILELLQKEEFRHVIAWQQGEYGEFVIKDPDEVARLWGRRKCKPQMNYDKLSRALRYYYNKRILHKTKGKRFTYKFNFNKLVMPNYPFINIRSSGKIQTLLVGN
# How it was run: as §1
sequence,measurement,setting,value
ACTTGA,binding signal,[1],"1.1 fold enrichment (6-mer frequency, TF over GST control)"
same,binding signal,[2],"1.1 fold enrichment (6-mer frequency, TF over GST control)"
same,binding signal,[3],"1 fold enrichment (6-mer frequency, TF over GST control)"
same,binding signal,[4],"1.02 fold enrichment (6-mer frequency, TF over GST control)"
same,binding signal,[5],"1 fold enrichment (6-mer frequency, TF over GST control)"
same,binding signal,[6],"1.07 fold enrichment (6-mer frequency, TF over GST control)"
same,binding signal,[7],"1.14 fold enrichment (6-mer frequency, TF over GST control)"
same,binding signal,[8],"1.13 fold enrichment (6-mer frequency, TF over GST control)"
same,binding signal,[9],"1.04 fold enrichment (6-mer frequency, TF over GST control)"
same,binding signal,[10],"1.07 fold enrichment (6-mer frequency, TF over GST control)"
same,binding signal,[11],"1.01 fold enrichment (6-mer frequency, TF over GST control)"
same,binding signal,[12],"1.08 fold enrichment (6-mer frequency, TF over GST control)"
same,binding signal,[13],"1.07 fold enrichment (6-mer frequency, TF over GST control)"
